According to PubChem BioAssay AID1347426 (Functional Genomics Laboratory (NCATS/FGL), 2020):
Among all 31,000 sequences or so, about 1,400 (4.5%) were called active. Only a selection was taken, and actives are over-represented in it overall. Values without a mark were called inactive.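 How the source made its calls: active means median seed-adjusted z-score above 1 or below -1; inactive means the rest.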

Test: Novel Modifiers of Survival Motor Neuron (SMN) Protein: Gene Identification via Genome-wide siRNA Screen;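 further: luminescence tracks full-length SMN protein made from the SMN2 reporter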
Details: HEK293T SMN2-luciferase reporter, siRNA knockdown, 72 h; actives lie on both sides
In short: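 Each of three siRNAs per gene is reverse-transfected (1 pmol) into reporter HEK293T cells whose luciferase output tracks SMN protein level. After 72 h culture, ONE-Glo luminescence is control-normalized, log10-transformed and MAD-standardized; Common Seed Analysis deprioritizes seed-driven hits.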
With CGUGUUUAUAAUUACCGAATT against MED14 the median seed-adjusted z-score was -3.22 (active). CGGAUAUUCCUGAACGCAATT against MARK3 showed a median seed-adjusted z-score of 0.271. Work on GCAGCUCUGAGAACGGCAATT against ARHGEF1 yielded a median seed-adjusted z-score of -0.0658. For CACUAUGGAGAAACAAUAUTT against ZNF181, the median seed-adjusted z-score was -0.154. AAAAAUCGCUGGACAUGUATT against DNASE2B gave a median seed-adjusted z-score of 0.86. With AAAUCAAGAUUCUUACUGATT against TPM3 the median seed-adjusted z-score was 0.111. In the case of GGCCGAAUUUAUAAAGGAATT against CHI3L1, the median seed-adjusted z-score is reported as 0.145. For CCCUAGAUAUGGACGAUGATT against UTP3, the median seed-adjusted z-score was -1.08 (active). For GCUUACGGCUUGUACCUGATT against SFRS17A, the median seed-adjusted z-score was -0.389. Work on GGACCACGUCAAGACUUGUTT against TRAF2 yielded a median seed-adjusted z-score of -0.00463. Work on GAAUGACCAGAGACAUCUATT against INSR yielded a median seed-adjusted z-score of 0.172. CUCCUGUACUCUUCAGAGATT against PTOV1 gave a median seed-adjusted z-score of 0.115. For CGAUUAUUGUGAGCCUAAUTT against JAG1, the median seed-adjusted z-score was -0.32. Sequence CCGCGAAGAUGUUAGCAUUTT against PRSS12 has a median seed-adjusted z-score of 0.119. With CACUUAUACUAAGCACCAATT against CCNB1 the median seed-adjusted z-score was 0.163. GAACGAGUGAGAGAAUAUATT against TTC9C showed a median seed-adjusted z-score of -0.571. For ACCUCGGACUGGUACAUGATT against SLC38A3, the median seed-adjusted z-score was -0.177. For ACACCCGCGUGUCUGAUUATT against PPAP2C, the median seed-adjusted z-score was -1.12 (active). For UAAAGUUCUUUUAUCCAUUTT against UBE2D3, the median seed-adjusted z-score was 1.62 (active). CGAACGAAGAAGAGCCGAATT against NFATC2 showed a median seed-adjusted z-score of 0.183. Sequence GAUCAACUGUGGAAAUAUUTT against KISS1R has a median seed-adjusted z-score of -0.299. With AAUCACAACUCCUAAAAGATT against POLR2J3 the median seed-adjusted z-score was -5.42 (active). In the case of GGAGAGUUAAGAUCAAUGUTT against KCNB2, the median seed-adjusted z-score is reported as 1.22 (active). Sequence GAACCUCAGUUGAGUAUUUTT against RPE has a median seed-adjusted z-score of 0.616. In the case of CUGAGACCCUGUUGACUGATT against PGS1, the median seed-adjusted z-score is reported as 1.36 (active). In the case of GCUGCUUCAGACUACCAAATT against TXNDC9, the median seed-adjusted z-score is reported as -0.176. For CUUCAGUUCGAAUACAUUUTT against RFC5, the median seed-adjusted z-score was -0.644. Sequence CAUUAGAUCUGUGAUUAGATT against MCOLN3 has a median seed-adjusted z-score of -0.09. For GAGAAGGCCUAUUCAGACATT against ZBTB7C, the median seed-adjusted z-score was 0.447. Work on CUUGUCAAGUACGACCUUATT against NINJ1 yielded a median seed-adjusted z-score of -0.061. In the case of GGGCAAUGAUAGAAAGAAUTT against STK35, the median seed-adjusted z-score is reported as 0.519. For GGGAGAAGGUGAGCAGUAUTT against ZYX, the median seed-adjusted z-score was 0.273. GCAGAAUACUUCUAUGAAUTT against WIF1 gave a median seed-adjusted z-score of -0.521. In the case of GGGUACAACUCUUUGAAGATT against MNAT1, the median seed-adjusted z-score is reported as -0.335. Work on CCCUCUACCUCGUCCGAAUTT against SIRPA yielded a median seed-adjusted z-score of -0.153. Work on CCCUCAUCAAGAACUUUCATT against S100A14 yielded a median seed-adjusted z-score of 0.0172. With AGUGGGUGCUGAACCAUGATT against FES the median seed-adjusted z-score was 0.402. For CGAAGGAUAUCUAUCAUCATT against NXF1, the median seed-adjusted z-score was -4.46 (active). GAAUGAUGAUGCAUGCCUUTT against MS4A10 showed a median seed-adjusted z-score of -0.24. CAAAGUACCGAGUCGAAUATT against SENP7 showed a median seed-adjusted z-score of 0.547. GGGUUUUUGCGCUUCAAAATT against GALNAC4S-6ST showed a median seed-adjusted z-score of 0.218. With GGUUGAAAAGGAGUGCAAATT against CACYBP the median seed-adjusted z-score was -0.33. In the case of GGAAAUCUGAAGACGAUAATT against CCAR1, the median seed-adjusted z-score is reported as -1.18 (active). Work on GAAGCGGCAUUAGCAGAGATT against ISOC1 yielded a median seed-adjusted z-score of 0.104. In the case of CUACUGUGGGUGUCGCAUATT against UQCRFS1, the median seed-adjusted z-score is reported as -1.28 (active). Work on CCCAAUAACUCUGUCGAUATT against ATP11C yielded a median seed-adjusted z-score of 0.102. With CAACGGUAAUUAUCAGUCATT against FABP7 the median seed-adjusted z-score was 0.562. CCACUGUUGGAAUUAAAGATT against AOAH showed a median seed-adjusted z-score of -0.123. GCAUCACCAUUGCUUGGAATT against STAT5B showed a median seed-adjusted z-score of 0. In the case of CGAUUUAUCCGAUGCCCUUTT against CD99, the median seed-adjusted z-score is reported as 0. Sequence CAGAAUCGCUUCUACAAGATT against SPAG6 has a median seed-adjusted z-score of -0.439. Sequence GAGAGAAACUGUCAGAGUATT against RNF185 has a median seed-adjusted z-score of -0.388. GGACAUUUCAUGAGUCAUUTT against 8-Mar showed a median seed-adjusted z-score of -0.106. Work on GCAACUCCAUGUUUCAUAATT against PRMT1 yielded a median seed-adjusted z-score of -0.596. Work on CCAACUCAUUGAUAGGGAUTT against PRPH2 yielded a median seed-adjusted z-score of 0.0931. GGUCUUUACUGGAUUCAGATT against SERINC3 showed a median seed-adjusted z-score of 0.29. In the case of GAGUCGGAGUCGAAGUAGATT against NKTR, the median seed-adjusted z-score is reported as -1.1 (active). GGGUUUUCAUUCAGAUGAATT against MLL4 gave a median seed-adjusted z-score of -0.259. Sequence UGCUGAGGGUGUUCCCAGATT against GABRR2 has a median seed-adjusted z-score of 0. For GGAUAGCACAUGAUACAGATT against GAN, the median seed-adjusted z-score was -1.07 (active). For AACCUAUGCGUAUCCAGUATT against SNRPA, the median seed-adjusted z-score was -2.09 (active). With GCUUGCAGUUAAUAUCAUUTT against ODC1 the median seed-adjusted z-score was -1.64 (active). In the case of GAAUAGACCUGAAGACAAATT against CFLAR, the median seed-adjusted z-score is reported as -0.413. GGAUUAAAGUGUGAAGACUTT against PRKCD gave a median seed-adjusted z-score of -0.236. Work on CAGCAGUACCGACAGAAGATT against ATAD3B yielded a median seed-adjusted z-score of -0.624. Work on GAAAUUGCCUAUUACUCUUTT against SLC19A2 yielded a median seed-adjusted z-score of -0.679. For UGGUCGUUAUGGUCCUAUATT against FUSIP1, the median seed-adjusted z-score was 0.865. For GGCUCUCAGAUUGUUGACATT against GABARAPL2, the median seed-adjusted z-score was 0.528. Sequence GCACCUUCCCAACCAUCAATT against GPX2 has a median seed-adjusted z-score of -0.21. Work on AGACCAUCCCUAACGGAUATT against PRELP yielded a median seed-adjusted z-score of -0.0579. AGAUCGACAAGAUGCAAGATT against FOXN1 showed a median seed-adjusted z-score of 0.226. In the case of GAAACGAUGAAAUAAGAUATT against PTGS1, the median seed-adjusted z-score is reported as 0.0458. Work on GGAAGCGAAUACUACUAUUTT against ST6GALNAC3 yielded a median seed-adjusted z-score of -0.205. GAGUCAAAUUUGUGAAGAATT against GLO1 gave a median seed-adjusted z-score of -0.0827. Sequence CCAUAACCUUAUUGACGCATT against LRFN4 has a median seed-adjusted z-score of -0.076. For GCCUCAGUUUGAAAUUGUUTT against TBRG1, the median seed-adjusted z-score was -1.47 (active). With GCCCUUUACAUACUCUUCATT against IL23R the median seed-adjusted z-score was 0.512. In the case of GGUUACAAGUGUAUAACAATT against CD59, the median seed-adjusted z-score is reported as 0.79. For CAACUCCGUGGUUACCAAATT against PQBP1, the median seed-adjusted z-score was -1.12 (active). UCAAUACUGUGGGUUCUUATT against FBLN2 showed a median seed-adjusted z-score of 0.176. CAAGCGAAUUAACUAUCUATT against GJB3 gave a median seed-adjusted z-score of -0.198. For GGAAGAUCGAAAGUGCGAATT against GZMB, the median seed-adjusted z-score was -0.0378. For CAACGGGACUAUUAUGAUATT against HNRNPC, the median seed-adjusted z-score was -2.15 (active). For GCACCGUCUAUGUCACCAUTT against GAL3ST3, the median seed-adjusted z-score was -0.54. GCAACGAGUUCAACCUGGATT against RAB11B gave a median seed-adjusted z-score of -0.857. For GGAAGACAAUUGCUAAGGUTT against TRO, the median seed-adjusted z-score was 2.04 (active). Work on GAGUUAACGUAUCAGAACATT against LRRFIP1 yielded a median seed-adjusted z-score of -0.181. In the case of CUAUAGCAAGUGAACUAAATT against COG5, the median seed-adjusted z-score is reported as -0.0609. With CCAGCUCUUCCAUACAAUATT against RAB9A the median seed-adjusted z-score was 0.247. GGUUCUGAAAUGUUCGUCATT against ZDHHC22 showed a median seed-adjusted z-score of 0.00446. For GCCUAGAGCUAAGUACCAATT against CHUK, the median seed-adjusted z-score was -0.613. Sequence CAUAGUCACAUGAUUAAUATT against POSTN has a median seed-adjusted z-score of -0.45. In the case of GCAGAGAUCUUUGUAGUCUTT against FTSJ3, the median seed-adjusted z-score is reported as 0.437. For GCACUAAGAGUGACGUGUATT against PSKH1, the median seed-adjusted z-score was -2.03 (active). CGGGCGAGUUUACUAUGUATT against ITCH showed a median seed-adjusted z-score of 0.199. In the case of CAUUCGGUAUUUUAUUCUATT against SNRPD1, the median seed-adjusted z-score is reported as -2.97 (active). In the case of AGACUGUAUUGCAGGGUGATT against MAFK, the median seed-adjusted z-score is reported as 1.73 (active). With AGGGAGCAAAUGAACCUGATT against VIP the median seed-adjusted z-score was 1.52 (active). For GGGCAACAGUUGAACACCATT against PDK4, the median seed-adjusted z-score was -0.693. For CAUUAGCAGAUAUACUAUUTT against EEF1E1, the median seed-adjusted z-score was -1.45 (active). Work on GCGGUUUACUAUAGACAAATT against IKBKAP yielded a median seed-adjusted z-score of -0.0316. With CCUUCUCAAUGGAUUCCAATT against VN1R1 the median seed-adjusted z-score was 0.531. Sequence ACAUGGUUAUUCCCAGUGATT against AKR1CL2 has a median seed-adjusted z-score of -0.949. With GGAAUUCCAGUAACGAUGATT against RNF149 the median seed-adjusted z-score was -0.17. For GGAGGAUGACAAGAUCUAUTT against RNF113A, the median seed-adjusted z-score was -0.128. Sequence CAGGUUAUCGUGUGAAGGATT against TNFRSF14 has a median seed-adjusted z-score of 0. GGAAUGGAAUGAUCGGUGATT against GRIN2A gave a median seed-adjusted z-score of 0.025. CACUGACACUUACAAUGAATT against UGT3A1 showed a median seed-adjusted z-score of 0.864.
